This passage reports phenotypically active results from the supplement of paper PMC7411054.

Molecules are shown by their SMILES. Where a name gives a salt, the structure may show the parent alone.

The assay relates to HepG2-CANX-COX4. As to the kind of experiment: phenotypically active (imaging signature differs from DMSO and reproducible) at any of 0.3-9 uM (binary (1 = active, 0 = inactive)); higher = active. The settings on record: treatment time: 24 h. In short, it runs like this: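 Fifteen reporter lines derived from A549, HepG2 and WPMY1 cells by gene editing, carrying BFP for segmentation plus GFP and RFP/FusionRed markers, were exposed to 0.3, 1, 3 or 9 µM for 24 h in four wells each and imaged live. Live-cell features from each well were normalised to solvent control wells. A well set counted as deviating when ≥3 of 4 wells lay beyond the 95th percentile of control Euclidean distances, and as reproducible when the median replicate Pearson correlation exceeded the 95th percentile of non-replicates. Phenotypic activity was assigned only when both criteria were met.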
For `Nc1ncnc2c1ncn2[C@H]1O[C@@H](C(=O)N2CCN(CC(=O)Nc3cccc4c3CNC4=O)CC2)[C@H](O)[C@@H]1O`, the phenotypically active was 0 (inactive).
Take `COc1ccc2cc(CCC(C)=O)ccc2c1` [nabumetone]: the phenotypically active is 0 (inactive).
As to `CC(C)c1ccc2oc3nc(N)c(C(=O)O)cc3c(=O)c2c1` [Amlexanox], the phenotypically active is 0 (inactive).
With `O=C(/C=C/N1C[C@H]2C[C@@H]1CN2c1ccccn1)c1ccccc1O` the figure was 0 (inactive).
In the case of `C#CCN(C)Cc1ccccc1` [pargyline], the phenotypically active is 0 (inactive).
For the compound `Cc1nc2c(O)cccc2c(=O)[nH]1`, the phenotypically active is 0 (inactive).
Under `CC(C)Cn1c(=O)n(C)c(=O)c2[nH]cnc21` stands 0 (inactive).
Under `COc1ccccc1OCC(O)CN1CCN(CC(=O)Nc2c(C)cccc2C)CC1` (centres undefined) [ranolazine] stands 0 (inactive); under `COC(=O)c1c(C)cc(OC(=O)c2c(C)cc(O)c(C=O)c2O)c(C)c1O` [Atranorin], 0 (inactive); under `CC(C)NCCCC1(C(N)=O)c2ccccc2-c2ccccc21` [indecainide], 0 (inactive).
Under `O=C1c2ccccc2C(Cc2ccncc2)(Cc2ccncc2)c2ccccc21` stands 0 (inactive); under `CC1=NN(c2ccc(C(=O)O)cc2)C(=O)/C1=C\c1ccc(-c2cc(C)c(C)cc2[N+](=O)[O-])o1`, 0 (inactive); under `CCCC(=O)Nc1ncnc2c1ncn2[C@@H]1O[C@@H]2COP(=O)(O)O[C@H]2[C@H]1OC(=O)CCC` [Dibutyryl-cAMP, sodium salt], 0 (inactive).
Consider `CCO[C@@H](Cc1ccc(OCCc2ccc(OS(C)(=O)=O)cc2)cc1)C(=O)O` [Tesaglitazar], for which the phenotypically active was 0 (inactive).
